# In PubChem BioAssay (NCATS):
# Values joined by “and” are separate entries in the source; they are usually repeats but may differ in a detail not shown here. Equal values may be shown once. Values without a mark were called inactive. Results filed as inconclusive are left out. A call without a number means that no potency is given here. Active and inactive are the calls of the source. Unless noted, calls follow the shape of the dose curve; as a rule, active = well fitted curve in the direction sought with a large enough effect; inconclusive = small, poorly fitted or top-dose-only effect, or another doubt; inactive = no such curve, though single readings can be large; an effect the other way counts as inactive or inconclusive.
# What was measured:
# [1] = Cellular Toxicity (caspase-3) N2a (AID 665); details: Potency: caspase-3 activation;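 also: compound exposure lasted 16 h at 37 °C before readout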
# Outline: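 Luminescent Caspase-Glo 3/7 readout in N2a mouse neuroblastoma cells after 16 h compound exposure at 37 °C. Signal scaled to DMSO (basal) and 10 uM staurosporine (100%). Concentration-response fitted with Hill equation for AC50.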
# [2] = Cellular Toxicity (caspase-3) NIH 3T3 (AID 666)
# Outline: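 NIH 3T3, 1000 cells/well, 5 hr settle then 16 hr compound at 37°C; Caspase-Glo 3/7, 20 min RT, luminescence. DMSO = basal, 100 uM tamoxifen = 100%. Hill-equation AC50, qHTS.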
# [3] = Cellular Toxicity (caspase-3) Renal Proximal Tubule (AID 667); details: Potency: caspase-3 activation;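 also: cells exposed to compound for 16 hours at 37 °C before detection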
# Outline: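 Primary rat proximal tubule cells, 1000/well, 5 h plating at 37 °C, then compound 16 h at 37 °C. Caspase-Glo 3/7 reagent, 1 h RT, luminescence. Normalized to DMSO (basal) and 10 uM staurosporine (100%); Hill-fit AC50.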
# [4] = biological target: Cytochrome P450 3A4 (Homo sapiens) (UniProt P08684); test: qHTS Assay for Inhibitors and Substrates of Cytochrome P450 3A4 (AID 884); also: series mostly up to about 57 µM; nearly all actives have a fitted effect of over 50% in size
# Outline: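 Luminescent readout of luciferin produced by CYP3A4 (20 nM) dealkylation of Luciferin-PPXE, 25 uM (its KM). NADPH-driven reaction ran 60 min at RT after 10 min compound preincubation; data scaled to 57 uM ketoconazole as 100% inhibition.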
# [5] = Cell Viability - LYMP2-001 (AID 921); also: series mostly up to about 92 µM; nearly all actives have a fitted effect of over 70% in size
# Outline: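 Human lymphoblastoid cells (Coriell), 2500 per well, were preincubated 5 hr at 37 C, then exposed to compounds in complete medium for 24 hr at 37 C. Cellular ATP was read by CellTiter-Glo luminescence; AC50 from Hill fits of concentration-response data.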
# [6] = biological target: Guanine nucleotide-binding protein G(i) subunit alpha-1 (Homo sapiens) (UniProt P63096); test: qHTS Assay for Inhibitors of RGS12 GoLoco Motif Activity (Green Fluorophore) (AID 879);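 also: negative values mean loss of peptide binding seen as reduced polarization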
# Outline: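 A drop in FITC polarization marked displacement of the FITC-tagged RGS12 GoLoco peptide (10 nM) from Gαi1 (50 nM). Compounds were incubated 10 min at room temperature in Tris pH 7.5 buffer containing 150 mM NaCl, 0.1 mM GDP and 0.05% NP40; unlabeled peptide titration served as control.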
# [7] = biological target: Cytochrome P450 2C9 (Homo sapiens) (UniProt P11712); test: qHTS Assay for Inhibitors and Substrates of Cytochrome P450 2C9 (AID 883); also: nearly all actives have a fitted effect of over 60% in size
# Outline: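 Human CYP2C9 (10nM) hydroxylated Luciferin-H (100uM, at its KM) to luciferin in 25mM KPO4. Compound was preincubated 10 min at 37C, then NADPH regeneration started a 60 min reaction at 37C. Luminescence was read after detection reagent, normalized to 57uM sulphaphenazole.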
# [8] = biological target: Cytochrome P450 3A4 (Homo sapiens) (UniProt P08684); test: qHTS Assay for Activators of Cytochrome P450 3A4 (AID 885); also: nearly all actives have a fitted effect of over 65% in size
# Outline: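 Luminescent readout of luciferin formed from 25 uM Luciferin-PPXE (KM level) by 20 nM CYP3A4 in 200 mM KPO4, with 60 min NADPH-driven reaction at room temperature after 10 min compound exposure. Ketoconazole (57 uM) defined 100% inhibition.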
# [9] = biological target: Cytochrome P450 2D6 (Homo sapiens) (UniProt P10635); test: qHTS Assay for Inhibitors and Substrates of Cytochrome P450 2D6 (AID 891); also: nearly all actives have a fitted effect of over 60% in size; also: potency is read from the fitted curve at half-maximal effect
# Outline: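 Luminescent read-out of luciferin formed by 5 nM human CYP2D6 demethylating 30 uM Luciferin-ME EGE (Km level) over 60 min at room temperature after NADPH regeneration addition. Data normalized to full inhibition by 1.43 uM quinidine.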
# [10] = biological target: Cytochrome P450 2C19 (Homo sapiens) (UniProt P33261); test: qHTS Assay for Inhibitors and Substrates of Cytochrome P450 2C19 (AID 899); also: nearly all actives have a fitted effect of over 60% in size; also: potency is read from the fitted curve at half-maximal effect
# Outline: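 Human CYP2C19 (5nM) with Luciferin-H EGE at 10uM (its KM) in 50mM KPO4 was preincubated with compound for 10 min at 37C. NADPH regeneration started a 60 min 37C reaction. Luciferin was read by luminescence, normalized to 57uM ketoconazole.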
# [11] = Confirmation and Secondary Assay for Modulators of Hemoglobin Beta Chain Splicing at IVS2 654 locus (AID 910);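 also: per-well total GFP intensity by laser scanning cytometry after 2-day treatment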
# Outline: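 HeLa cells stably carrying EGFP interrupted by mutant beta-globin IVS2-654 intron (CMV-driven) were treated with compound for 2 days at 37C; corrected splicing was scored as total peak GFP intensity per well (488 nm excitation, 500-520 nm emission).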
# [12] = qHTS Assay for Identification of Small Molecule Agonists for Hypoxia Response Element Signaling Pathway (AID 914; active = well fitted activation curve with a large enough effect in the signal ratio, with a control signal flat, not every such curve was filed as active; the % refers to the signal ratio); details: ME-180 HRE-bla reporter, beta-lactamase ratio, CoCl2, 17 h; hits give high values
# Outline: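 ME-180 cells carrying an HRE-driven beta-lactamase reporter were treated with compounds in a titration series plus an EC50 level of CoCl2 for 17 h at 37 degrees Celsius; CCF4 readout as the 460nm/530nm ratio gave AC50 values.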
# [13] = qHTS Assay for Identification of Small Molecule Agonists for Thrombopoietin (TPO) Signaling Pathway (AID 917)
# Outline: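 First, Ba/F3 cells with human TPO receptor were held overnight without IL-3. Next, compounds and TPO (26 pM final) were added. After 24 hrs at 37 C, luciferase detection reagent was added and luminescence measured following 10 min at room temperature.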
# [14] = qHTS Assay for Identification of Small Molecule Agonists for NFkB Signaling Pathway (AID 928; calls by dose curve); details: NFkB beta-lactamase reporter cells, blue/green ratio
# Outline: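 Activators were sought with TNF alpha co-added at 10 pM final (its EC50) to beta-lactamase reporter cells. Cells were plated in OPTI MEM with 0.5% FBS and exposed for 5 hrs at 37 C. The FRET substrate ratio was read at 460 and 530 nm.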
# [15] = Confirmation and Secondary Assay for Modulators of Hemoglobin Beta Chain Splicing at IVS2 705 locus (AID 930);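 also: HeLa cells stably expressing the EGFP-705 splicing reporter; series mostly up to about 46 µM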
# Outline: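 HeLa cells stably carrying EGFP interrupted by mutant beta-globin IVS2-705 intron (CMV-driven) were seeded at 500 cells/well, treated next day with compound for 2 days at 37C; corrected splicing restores EGFP, read as total peak GFP intensity per well.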
# [16] = biological target: Pyruvate kinase (Leishmania mexicana) (UniProt Q27686); test: qHTS Validation Assay for Inhibitors of Leishmania Mexicana Pyruvate Kinase (AID 945)
# Outline: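 LmPYK E451W 0.2 nM; 0.5 mM PEP, 0.1 mM ADP, 7 mM MgCl2, 50 mM KCl, imidazole pH 7.2, 0.01% Tween 20, 0.05% BSA; 1 h RT; PKLight luminescence; DMSO-normalized.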
# [17] = qHTS Assay for Identification of Small Molecule Antagonists for Thrombopoietin (TPO) Signaling Pathway (AID 918); details: TPO-dependent cell signaling reporter, antagonist mode; also: potency is read from the fitted curve at half-maximal effect; nearly all actives have a fitted effect of over 60% in size
# Outline: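 Luminescence read-out: GPIIb-promoter luciferase in Ba/F3 cells carrying human TPO receptor. Compounds added with 26 pM TPO (EC50), 24 hrs, 37 C, 5% CO2; cells deprived of IL-3 overnight beforehand. Inhibition of signal scored.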
# [18] = biological target: Muscarinic acetylcholine receptor M1 (Rattus norvegicus) (UniProt P08482); test: qHTS Assay for Antagonists of Acetylcholine Muscarinic M1 Receptor: Measurement of IP-One Response (AID 944); also: nearly all actives have a fitted effect of over 75% in size
# Outline: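 Read-out: HTRF competition between d2-IP1 and Eu-cryptate anti-IP1 antibody, emission 620 and 665 nm. Stimulus was carbachol, EC80 (200 nM), for 30 min in M1-CHO cells (rat receptor), after 10 min compound pre-treatment.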
# [19] = biological target: Muscarinic acetylcholine receptor M1 (Rattus norvegicus) (UniProt P08482); test: qHTS Assay for Antagonists of Acetylcholine Muscarinic M1 Receptor: Kinetic Measurement of Intracellular Calcium Response (AID 943);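 also: Fluo-4 calcium signal as peak divided by basal fluorescence over 4 min; series mostly up to about 35 µM; nearly all actives have a fitted effect of over 75% in size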
# Outline: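 Read-out: peak over basal Fluo-4 fluorescence, kinetic at 1 Hz for 4 min after EC80 carbachol (100 nM final). Rat M1-CHO cells, dye loaded 1 h at 37C, compound added 10 min before agonist.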
# Guanine nucleotide-binding protein G(i) subunit alpha-1 (Homo sapiens), sequence (P63096 whole entry, looked up): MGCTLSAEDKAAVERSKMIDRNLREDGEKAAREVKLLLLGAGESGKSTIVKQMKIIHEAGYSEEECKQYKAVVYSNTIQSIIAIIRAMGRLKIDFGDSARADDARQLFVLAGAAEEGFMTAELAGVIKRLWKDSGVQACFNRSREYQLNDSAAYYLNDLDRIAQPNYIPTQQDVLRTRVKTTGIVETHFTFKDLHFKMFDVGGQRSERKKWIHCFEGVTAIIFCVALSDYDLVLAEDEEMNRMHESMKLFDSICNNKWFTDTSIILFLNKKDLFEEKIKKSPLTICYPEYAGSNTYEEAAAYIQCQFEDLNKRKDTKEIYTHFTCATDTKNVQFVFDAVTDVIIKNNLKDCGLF
# Cytochrome P450 2C19 (Homo sapiens), sequence (P33261 whole entry, looked up): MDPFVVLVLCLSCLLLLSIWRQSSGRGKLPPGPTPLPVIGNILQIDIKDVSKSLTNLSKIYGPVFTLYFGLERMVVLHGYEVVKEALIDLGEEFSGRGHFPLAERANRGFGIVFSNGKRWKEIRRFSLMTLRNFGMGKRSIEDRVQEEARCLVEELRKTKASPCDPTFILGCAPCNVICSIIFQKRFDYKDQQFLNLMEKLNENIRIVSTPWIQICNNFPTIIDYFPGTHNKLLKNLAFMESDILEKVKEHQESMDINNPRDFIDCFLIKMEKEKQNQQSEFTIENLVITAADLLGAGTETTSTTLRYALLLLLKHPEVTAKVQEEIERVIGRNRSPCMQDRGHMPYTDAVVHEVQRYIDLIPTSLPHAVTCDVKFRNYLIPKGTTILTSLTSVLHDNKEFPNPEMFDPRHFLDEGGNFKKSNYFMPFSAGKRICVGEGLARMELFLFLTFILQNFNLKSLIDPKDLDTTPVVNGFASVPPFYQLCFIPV
# Pyruvate kinase (Leishmania mexicana), sequence (Q27686 2-499 E452W): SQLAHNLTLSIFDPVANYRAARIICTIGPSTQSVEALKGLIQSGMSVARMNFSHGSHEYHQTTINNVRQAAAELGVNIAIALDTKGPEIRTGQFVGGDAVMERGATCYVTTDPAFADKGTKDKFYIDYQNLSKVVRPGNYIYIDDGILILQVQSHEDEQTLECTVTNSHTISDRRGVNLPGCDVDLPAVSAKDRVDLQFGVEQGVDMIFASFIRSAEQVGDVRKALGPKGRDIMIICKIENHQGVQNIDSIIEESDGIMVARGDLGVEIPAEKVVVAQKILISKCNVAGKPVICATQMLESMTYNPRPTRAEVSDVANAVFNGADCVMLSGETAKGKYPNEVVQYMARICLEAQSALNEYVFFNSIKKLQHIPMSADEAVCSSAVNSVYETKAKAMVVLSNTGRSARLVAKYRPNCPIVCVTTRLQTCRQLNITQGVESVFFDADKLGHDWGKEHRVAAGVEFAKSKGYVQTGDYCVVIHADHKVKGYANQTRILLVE
# Muscarinic acetylcholine receptor M1 (Rattus norvegicus), sequence (P08482 whole entry, looked up): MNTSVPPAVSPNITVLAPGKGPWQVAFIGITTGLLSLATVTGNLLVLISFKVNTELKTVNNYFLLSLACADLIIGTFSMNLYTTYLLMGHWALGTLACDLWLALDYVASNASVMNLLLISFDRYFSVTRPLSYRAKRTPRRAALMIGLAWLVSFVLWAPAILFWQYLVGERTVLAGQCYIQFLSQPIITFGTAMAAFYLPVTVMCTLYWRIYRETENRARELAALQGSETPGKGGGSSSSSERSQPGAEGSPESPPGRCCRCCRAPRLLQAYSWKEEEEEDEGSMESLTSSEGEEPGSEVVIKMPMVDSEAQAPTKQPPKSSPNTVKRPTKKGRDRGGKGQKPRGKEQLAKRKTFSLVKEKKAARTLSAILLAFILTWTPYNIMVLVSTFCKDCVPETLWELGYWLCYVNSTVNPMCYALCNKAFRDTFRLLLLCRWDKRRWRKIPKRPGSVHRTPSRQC
# Cytochrome P450 3A4 (Homo sapiens), sequence (P08684 whole entry, looked up): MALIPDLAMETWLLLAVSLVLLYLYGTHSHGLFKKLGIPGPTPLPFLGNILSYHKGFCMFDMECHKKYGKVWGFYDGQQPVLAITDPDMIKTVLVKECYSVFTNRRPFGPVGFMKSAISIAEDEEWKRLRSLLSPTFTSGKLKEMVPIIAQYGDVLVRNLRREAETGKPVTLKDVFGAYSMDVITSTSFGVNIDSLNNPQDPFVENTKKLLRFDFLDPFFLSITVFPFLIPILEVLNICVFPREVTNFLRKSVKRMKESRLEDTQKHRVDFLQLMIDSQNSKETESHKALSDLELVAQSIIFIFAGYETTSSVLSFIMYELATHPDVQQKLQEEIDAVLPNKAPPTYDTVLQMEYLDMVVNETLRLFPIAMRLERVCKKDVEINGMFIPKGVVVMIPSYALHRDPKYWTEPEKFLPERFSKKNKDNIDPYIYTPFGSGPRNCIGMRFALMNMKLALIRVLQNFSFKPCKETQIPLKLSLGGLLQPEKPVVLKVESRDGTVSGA
# Cytochrome P450 2D6 (Homo sapiens), sequence (P10635 whole entry, looked up): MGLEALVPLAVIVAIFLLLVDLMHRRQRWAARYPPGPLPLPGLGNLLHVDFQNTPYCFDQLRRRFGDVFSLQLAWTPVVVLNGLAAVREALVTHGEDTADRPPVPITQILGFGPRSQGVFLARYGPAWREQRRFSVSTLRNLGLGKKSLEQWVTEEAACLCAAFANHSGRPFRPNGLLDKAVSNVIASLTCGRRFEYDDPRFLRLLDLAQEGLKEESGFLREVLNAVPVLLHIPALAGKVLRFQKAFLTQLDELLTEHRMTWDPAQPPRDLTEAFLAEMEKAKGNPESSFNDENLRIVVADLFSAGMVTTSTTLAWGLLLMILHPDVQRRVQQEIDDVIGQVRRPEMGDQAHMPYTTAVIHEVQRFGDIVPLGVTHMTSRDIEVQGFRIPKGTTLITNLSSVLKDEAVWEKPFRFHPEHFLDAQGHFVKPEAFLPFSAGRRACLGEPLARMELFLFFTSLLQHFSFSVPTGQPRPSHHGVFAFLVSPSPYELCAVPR
# Cytochrome P450 2C9 (Homo sapiens), sequence (P11712 whole entry, looked up): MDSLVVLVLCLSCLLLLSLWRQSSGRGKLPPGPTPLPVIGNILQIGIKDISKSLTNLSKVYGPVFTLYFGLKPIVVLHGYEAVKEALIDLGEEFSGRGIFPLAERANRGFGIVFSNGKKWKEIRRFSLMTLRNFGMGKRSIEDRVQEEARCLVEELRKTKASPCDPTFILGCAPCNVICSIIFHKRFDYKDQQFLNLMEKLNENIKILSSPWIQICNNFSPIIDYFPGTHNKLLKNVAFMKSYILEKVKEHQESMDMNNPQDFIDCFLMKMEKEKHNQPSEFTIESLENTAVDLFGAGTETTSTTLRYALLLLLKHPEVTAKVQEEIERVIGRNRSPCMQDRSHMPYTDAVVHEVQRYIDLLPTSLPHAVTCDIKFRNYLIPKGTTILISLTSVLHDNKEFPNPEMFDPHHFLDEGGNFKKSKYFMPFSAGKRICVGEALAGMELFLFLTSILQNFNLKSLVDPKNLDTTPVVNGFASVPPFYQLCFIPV
structure (smiles),measurement,setting,value
CC(=O)O[C@]1(C(C)=O)CC[C@H]2[C@@H]3C=C(Cl)C4=CC(=O)[C@@H]5C[C@@H]5[C@]4(C)[C@H]3CC[C@@]21C,Potency,[1],inactive
same,outcome,[2],inactive
same,Potency,[3],inactive
same,Potency,[4],inactive
same,Potency,[5],inactive
CCCNC(=O)NS(=O)(=O)c1ccc(Cl)cc1,Potency,[1],inactive
same,outcome,[2],inactive
same,Potency,[3],inactive
same,outcome,[6],inactive
same,Potency,[7],inactive
same,Potency,[4],inactive
same,outcome,[8],inactive
same,Potency,[9],inactive
same,Potency,[10],inactive
same,outcome,[11],inactive
same,activation,[12],-1.93% and -16.9% and -21.4%
same,Potency,[13],inactive
same,Potency,[5],inactive
same,Potency,[14],0.447 µM (active)
same,outcome,[15],inactive
same,Potency,[16],inactive
COc1ccccc1N1CCN(CCCNc2cc(=O)n(C)c(=O)n2C)CC1,outcome,[6],inactive
same,Potency,[4],inactive
same,Potency,[10],7.94 µM (active)
same,outcome,[11],inactive
same,Potency,[13],inactive
same,outcome,[15],inactive
same,Potency,[16],inactive
CC/C(=C(\c1ccccc1)c1ccc(OCCN(C)C)cc1)c1ccccc1,outcome,[2],inactive
same,outcome,[6],inactive
same,outcome,[11],inactive
same,Potency,[17],10 µM (active)
same,outcome,[15],inactive
same,Potency,[16],inactive
O=C(O)c1cc(O)c2c(c1)C(=O)c1cccc(O)c1C2=O,Potency,[1],inactive
same,outcome,[2],inactive
same,Potency,[3],inactive
same,Potency,[4],inactive
same,outcome,[8],inactive
same,Potency,[5],inactive
O=C1NC(=O)C(c2ccccc2)(c2ccccc2)N1,Potency,[1],inactive
same,outcome,[2],inactive
same,Potency,[3],inactive
same,outcome,[6],inactive
same,Potency,[4],inactive
same,outcome,[11],inactive
same,Potency,[13],inactive
same,Potency,[5],inactive
same,outcome,[15],inactive
same,Potency,[16],inactive
CC(C)(C)c1ccc(C(O)CCCN2CCC(C(O)(c3ccccc3)c3ccccc3)CC2)cc1 (configuration not stated),outcome,[6],inactive
same,activation,[12],3.01%
same,Potency,[17],2.51 µM (active)
same,Potency,[16],inactive
CCN(CC)CCNC(=O)c1ccc(N)cc1,outcome,[6],inactive
same,outcome,[11],inactive
same,Potency,[13],inactive
same,outcome,[15],inactive
same,outcome,[18],inactive
same,Potency,[16],inactive
C[N+](C)(C)CC(=O)O,outcome,[6],inactive
same,Potency,[13],inactive
same,outcome,[19],inactive
same,outcome,[18],inactive
same,Potency,[16],inactive
COCCCCC(=NOCCN)c1ccc(C(F)(F)F)cc1,outcome,[8],inactive
same,Potency,[9],3.98 µM (active)
same,Potency,[10],0.0631 µM (active)
same,Potency,[13],inactive
same,outcome,[19],inactive
same,outcome,[18],inactive
same,Potency,[16],inactive
Cc1cccc(C)c1OCC(C)N (configuration not stated),outcome,[11],inactive
same,outcome,[15],inactive
COc1cc(O)c2c(c1)C(=O)c1cc(C)cc(O)c1C2=O,Potency,[4],inactive
same,outcome,[11],inactive
same,outcome,[15],inactive
